Screening results: PubChem, National Center for Advancing Translational Sciences (NCATS)
TDP1 cell noCPT: qHTS for Inhibitors of human tyrosyl-DNA phosphodiesterase 1 (TDP1): qHTS in cells in absence of CPT | 420,000 compounds, 15% hits | DT40 Tdp1-/- hTDP1 cells, no CPT, ATP luminescence, 48 h | AID 686978, 2013 | Potency, µM (doses to about 46.2 µM), for the others: top-dose activity change, negative = growth inhibition, hits mostly inhibitors; further: potency means the concentration at half of the fitted maximal effect; nearly all actives have a fitted effect of over 55% in size
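Readout: luminescence from CellTiter-Glo after 30 min in the dark at RT. Cells: DT40 Tdp1-/- with stable hTDP1, 400/well. Exposure: compounds alone, ≥48 hr, 37 °C.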
IL1B secr inh: inflammasome signaling inhibition, IL-1 beta readout. THP-1 LPS/ATP IL-1B secretion, AlphaLISA, 16 h; active compounds read low. activity change, % at 57.5 µM. 360,000 compounds, 4.7% hits. AID 743279; in the data active means activity change below about -50%; inconclusive means mostly about -30% to -49%
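Secreted IL-1B measured by AlphaLISA bead assay after 16 h compound exposure of THP-1 cells; compounds (final up to 57.5 uM) added 1 h before LPS (250 ng/mL) and ATP (1.25 mM) stimulation; lower signal means less secretion.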
LDHA inh: inhibitors of human lactate dehydrogenase A. purified LDHA, NADH/diaphorase-resazurin fluorescence; active compounds read low. activity change, % (values are at about 110 or 230 µM). 480,000 compounds, 0.15% hits. AID 1347041; in the data active means activity change below about -30%; inconclusive means mostly about -25% to -30%;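 further: plate controls were DMSO wells for no effect and wells without enzyme for full effect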
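Remaining NADH was detected by diaphorase (0.133 mg/mL) converting 37 µM resazurin to fluorescent resorufin, read at 0 and 20 minutes. The preceding 5-minute room-temperature reaction used 2 nM LDHA, 0.2 mM sodium pyruvate and 0.06 mM NADH at pH 7.4.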
DT40 TDP1 CPT: growth inhibition of DT40 Tdp1-/-;hTDP1 cells with camptothecin (screen for TDP1 inhibitors) | chicken DT40 Tdp1-/-;hTDP1 cells + 20 nM CPT, ATP luminescence, 48 h | Potency, µM (highest dose often 46.2 µM), for inactives: at the highest dose activity change, negative = growth inhibition, hits mostly inhibitors | 420,000 compounds, 12% hits | AID 686979; further: potency means the concentration at half of the fitted maximal effect; nearly all actives have a fitted effect of over 55% in size
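Chicken DT40 Tdp1-/- cells stably complemented with human TDP1 were seeded at 400 cells/well in medium containing 20 nM camptothecin, exposed to pin-transferred compounds, and grown at 37 °C for at least 48 hr. Viability was read as ATP luminescence.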
RORg inh: ROR gamma (mouse) transcription inhibition. AID 2551. Potency, µM (titrated, usually from 53.6 µM), inactives show at the top dose activity change, negative = inhibition, actives largely listed as inhibitors. 310,000 compounds, 5.4% hits. Drosophila S2 Gal4-RORgamma UAS-luciferase reporter, 20 h. P51450; further: potency means the concentration at half of the fitted maximal effect; nearly all actives have a fitted effect of over 60% in size
Target sequence (P51450 whole entry, looked up, the tested form may be a part): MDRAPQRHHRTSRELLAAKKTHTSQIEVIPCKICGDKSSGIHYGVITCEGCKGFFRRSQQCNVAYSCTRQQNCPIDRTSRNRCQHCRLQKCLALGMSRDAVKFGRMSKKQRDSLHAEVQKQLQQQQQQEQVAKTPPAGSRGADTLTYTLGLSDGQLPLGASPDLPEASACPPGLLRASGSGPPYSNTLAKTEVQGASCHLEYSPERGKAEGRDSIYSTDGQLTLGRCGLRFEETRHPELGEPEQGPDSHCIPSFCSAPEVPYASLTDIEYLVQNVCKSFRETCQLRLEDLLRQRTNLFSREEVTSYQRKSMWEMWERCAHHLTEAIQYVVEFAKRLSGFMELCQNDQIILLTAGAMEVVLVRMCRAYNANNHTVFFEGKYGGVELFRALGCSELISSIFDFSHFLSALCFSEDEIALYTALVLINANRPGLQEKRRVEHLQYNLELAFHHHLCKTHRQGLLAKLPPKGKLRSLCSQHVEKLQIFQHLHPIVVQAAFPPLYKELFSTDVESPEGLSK
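Stable Schneider cell line, Gal4 DNA-binding domain fused to ROR gamma, UAS-luciferase. Cmpd 1 hr RT → CuSO4 700 uM final → 20 hr RT → luciferase reagent 10 min → luminescence.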
Gal4-VP16 FLuc: inhibits Gal4-VP16 luciferase reporter, ROR gamma counter-screen; Drosophila S2 Gal4-VP16 UAS-luciferase, luminescence, 20 h; Potency, µM (top dose mostly 53.6 µM), inactives show at the highest dose activity, negative = inhibition, usual class: inhibitors; 310,000 compounds, 3.5% hits;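 further: Gal4-VP16 expression switched on by copper sulfate through the metallothionein promoter; potency means the concentration at half of the fitted maximal effect; nearly all actives have a fitted effect of over 50% in size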
The depositor's hits bear a star; [ ] = dose if it differs, or a comment. Only some compounds are listed: those with a hit (about 18% of all), similar ones and a draw of the others. Unless noted, the call rests on the fitted dose curve; in most records, active means well fitted curve in the direction sought with a large enough effect; inconclusive means small, poorly fitted or top-dose-only effect, or another doubt; inactive means no such curve, though single readings can be large; an effect the other way counts as inactive or inconclusive. Unless noted, on the % scale 0 is the no-effect control and ±100 the full control effect.

For O=C(Nc1ccnn1C1CCN(CCCc2ccccc2)CC1)c1ccccc1 the results were TDP1 cell noCPT -11%, IL1B secr inh -16, LDHA inh 1, DT40 TDP1 CPT -6%, RORg inh -1% and Gal4-VP16 FLuc -11%.
COc1cc(CNC(C)c2ccccc2)cc(Cl)c1OCC(=O)Nc1ccccc1 (stereo unspecified) was read as TDP1 cell noCPT 26µM*, IL1B secr inh 0, LDHA inh -5, DT40 TDP1 CPT 9.2µM*, RORg inh -12% and Gal4-VP16 FLuc inconclusive.
`CCOC(=O)COc1cc(O)cc2oc(-c3ccccc3)cc(=O)c12` gave LDHA inh 14.
Screening CCOC(=O)C1=CCN(S(=O)(=O)c2ccc(F)cc2)C1c1ccc(C)cc1 (stereo unspecified) returned TDP1 cell noCPT inconclusive, IL1B secr inh 0, LDHA inh -2 and DT40 TDP1 CPT -20%.
Screening Cc1cc(NC(=O)C(OC(=O)c2ccc3c(c2)NC(=O)CS3)c2ccccc2)no1 (stereo unspecified) returned LDHA inh 3.
Screening CCC(C)NC(=O)c1c2c(nc3ccccc13)C(=O)N(C1CCCCC1)C2 (stereo unspecified) returned TDP1 cell noCPT -24%, LDHA inh -2 and DT40 TDP1 CPT -13%.
Screening CN(C)CCCN(C(=O)c1ccc([N+](=O)[O-])o1)c1nc2cc3c(cc2s1)OCO3 returned TDP1 cell noCPT inconclusive, IL1B secr inh -1, LDHA inh 3, DT40 TDP1 CPT 18µM*, RORg inh 13µM* and Gal4-VP16 FLuc inconclusive.
`Cc1ccc(-c2nc(C#N)c(NCc3ccco3)o2)cc1` gave TDP1 cell noCPT inconclusive, IL1B secr inh -9, LDHA inh -3, DT40 TDP1 CPT -20%, RORg inh 35% and Gal4-VP16 FLuc 2%.
For COc1ccccc1OCCNC(=O)CCS(=O)(=O)c1ccccc1 the results were TDP1 cell noCPT -1%, IL1B secr inh 3, LDHA inh -6 and DT40 TDP1 CPT -3%.
For Cc1cccc(NC(=O)Nc2ccccn2)c1C the results were TDP1 cell noCPT 8%, IL1B secr inh 25, LDHA inh -12, DT40 TDP1 CPT -23%, RORg inh 22% and Gal4-VP16 FLuc inconclusive.
`CCCc1nc(NC2CCCCC2)c(C#N)c2c1COC(C)(C)C2` gave TDP1 cell noCPT 29µM*, IL1B secr inh 8, LDHA inh 3, DT40 TDP1 CPT 18µM*, RORg inh -2%[10 µM] and Gal4-VP16 FLuc -4%.
CC(C)(C)C(=O)N1CCN(CCNc2cc(=O)oc3ccccc23)CC1 was read as LDHA inh -10.
Screening COc1ccc(S(=O)(=O)N2c3cc(Cl)ccc3Oc3nc4ccccc4nc32)cc1 returned TDP1 cell noCPT 1.6µM*, IL1B secr inh 45, LDHA inh -2, DT40 TDP1 CPT 0.73µM*, RORg inh 0% and Gal4-VP16 FLuc 8%.
Cc1cc(CS(=O)(=O)Cc2ccccc2Cl)no1 was read as LDHA inh 1.
`O=C(NCCN1CCC(n2c(=O)[nH]c3ccccc32)CC1)c1c(F)cccc1F` gave TDP1 cell noCPT -33%, IL1B secr inh -64*, LDHA inh -14 and DT40 TDP1 CPT -23%.
Screening Cc1ccc(OCCOC(=O)c2cc(S(=O)(=O)N3CCCCC3)ccc2N2CCOCC2)cc1 returned TDP1 cell noCPT 13µM*, IL1B secr inh 1, LDHA inh -3 and DT40 TDP1 CPT 16µM*.
For CC(C(=O)NCc1ccc(Cl)cc1)n1ccc2cc(S(=O)(=O)N3CCCCCC3)ccc21 (stereo unspecified) the results were TDP1 cell noCPT 18µM*, LDHA inh 3 and DT40 TDP1 CPT inconclusive.
For CSCCC(NS(=O)(=O)c1ccc(Cl)cc1)C(=O)OCC(=O)NC12CC3CC(CC(C3)C1)C2 (stereo unspecified) the results were TDP1 cell noCPT inconclusive, IL1B secr inh -24, LDHA inh -4, DT40 TDP1 CPT 13µM*, RORg inh inconclusive and Gal4-VP16 FLuc -16%.
`O=C(COC(=O)Cn1cnc2ccccc21)Nc1cccc(F)c1` gave LDHA inh 0.
For Cc1cc(Br)ccc1OCCCCNCCO the results were TDP1 cell noCPT 21µM*, IL1B secr inh -30, LDHA inh -3, DT40 TDP1 CPT 23µM*, RORg inh -1% and Gal4-VP16 FLuc 1%.
For CCN(Cc1ccccc1)C(=O)c1ccc(C)c(S(=O)(=O)N2CCCCC2)c1 the results were TDP1 cell noCPT 16µM*, IL1B secr inh 0, LDHA inh 0 and DT40 TDP1 CPT inconclusive.
Screening CCCCCNC(=O)c1cc(S(=O)(=O)N2CCCCC2)ccc1F returned TDP1 cell noCPT -12%, IL1B secr inh 9, LDHA inh -12, DT40 TDP1 CPT 3%, RORg inh -2% and Gal4-VP16 FLuc -2%.
Screening COc1ccc(C(O)c2nc(-c3ccc(Cl)cc3)cs2)cc1 (stereo unspecified) returned TDP1 cell noCPT inconclusive, IL1B secr inh -25, LDHA inh -2 and DT40 TDP1 CPT -61%.
Screening Cc1occc(=O)c1OC(=O)Nc1ccc(Cl)c(Cl)c1 returned TDP1 cell noCPT 4.6µM*, IL1B secr inh -78*, LDHA inh 1, DT40 TDP1 CPT 2.9µM*, RORg inh inconclusive and Gal4-VP16 FLuc inconclusive.
For Cc1ccc(-n2ncc(C(=O)Nc3ccc4c(c3)OCO4)c2C2CCN(C(=O)OC(C)(C)C)CC2)cc1 the results were TDP1 cell noCPT 21µM*, LDHA inh 14 and DT40 TDP1 CPT 21µM*.
For CC(C)(C)c1ccc(C(=O)N2CCCC2c2cccs2)cc1 (stereo unspecified) the results were TDP1 cell noCPT inconclusive, IL1B secr inh -99*, LDHA inh 9, DT40 TDP1 CPT -17%, RORg inh inconclusive and Gal4-VP16 FLuc -7%.
`Cc1ccc(NS(=O)(=O)c2ccc(-n3cccn3)cc2)nc1` gave TDP1 cell noCPT 1%, IL1B secr inh 0, LDHA inh -1, DT40 TDP1 CPT -3%, RORg inh -20% and Gal4-VP16 FLuc -17%.
CC(Sc1nc(C2CC2)nc2ccccc12)C(=O)NC(=O)NC(C)(C)C (stereo unspecified) was read as LDHA inh 2.
